Measurements from PubChem BioAssay (EPA / NIEHS).
Where “and” joins values, the source holds several entries; their conditions need not be identical. Identical values can stand only once. Results filed as inconclusive are left out. The source holds several records for some structures; these can differ, active in one and inactive in another. Calls of active or inactive are those of the source. Rule for the calls: active = hit-call score of the fitted dose curve at least 0.9, where 1 is the maximum; inconclusive = response in the unintended direction; inactive = score below 0.9.

Key:
[1] = tested on: zebrafish Estrogen Receptor (ESR2B), gene 317733; experiment: ATG_zfER2b_XSP1: Attagene TRANS-FACTORIAL Multi-Species (XSP1) HepG2 Assay for zebrafish Estrogen Receptor (ESR2B) (AID 2283773)
Method in brief: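 Gain-of-signal endpoint relative to DMSO: reporter transcript levels quantified by RT-PCR and capillary electrophoresis after 24 h compound exposure of HepG2 cells expressing a zebrafish ER2b-Gal4 chimera.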

[2] = tested on: frog Estrogen Receptor (ESR2), gene 100174814; experiment: ATG_frER2_XSP1: Attagene TRANS-FACTORIAL Multi-Species (XSP1) HepG2 Assay for frog Estrogen Receptor (ESR2) (AID 2283774)
Method in brief: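 Transactivation of an exogenous receptor-Gal4 fusion is tracked in transfected HepG2 cells via induced reporter transcript levels. After 24 h treatment, RT-PCR with capillary electrophoresis quantifies signal gain over DMSO.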

[3] = ACEA_AR_antagonist_AUC_viability: ACEA Biosciences xCELLigence Real-Time Cell Analysis on Androgen Receptor Antagonism for Viability (AID 2283776);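 note: hits lower the growth signal relative to DMSO meaning cytotoxicity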
Method in brief: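 22Rv1 human prostate cancer cells were seeded on electrode plates, monitored overnight, then exposed to eight 1:4 dilutions from 100 uM final. Impedance-based growth kinetics at 80 h gave an AUC viability endpoint normalized to DMSO.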

[4] = tested on: frog Estrogen Receptor (ESR1), gene 398734; experiment: ATG_frER1_XSP1: Attagene TRANS-FACTORIAL Multi-Species (XSP1) HepG2 Assay for frog Estrogen Receptor (ESR1) (AID 2283777)
Method in brief: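 Human hepatoma HepG2 cells carried transiently transfected multiplexed Gal4-driven reporters and were exposed to test chemicals for 24 hours. Transcripts were quantified by fluorescent RT-PCR with capillary electrophoresis, referenced to DMSO.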

[5] = biological target: chicken Estrogen Receptor (ESR1), ESR1 (gene 396099) (UniProt P06212); experiment: ATG_chERa_XSP1: Attagene TRANS-FACTORIAL Multi-Species (XSP1) HepG2 Assay for chicken Estrogen Receptor (ESR1) (AID 2283779)
Sequence of chicken Estrogen Receptor (ESR1), ESR1 (gene 396099) (P06212 whole entry, looked up, the tested form may be a part): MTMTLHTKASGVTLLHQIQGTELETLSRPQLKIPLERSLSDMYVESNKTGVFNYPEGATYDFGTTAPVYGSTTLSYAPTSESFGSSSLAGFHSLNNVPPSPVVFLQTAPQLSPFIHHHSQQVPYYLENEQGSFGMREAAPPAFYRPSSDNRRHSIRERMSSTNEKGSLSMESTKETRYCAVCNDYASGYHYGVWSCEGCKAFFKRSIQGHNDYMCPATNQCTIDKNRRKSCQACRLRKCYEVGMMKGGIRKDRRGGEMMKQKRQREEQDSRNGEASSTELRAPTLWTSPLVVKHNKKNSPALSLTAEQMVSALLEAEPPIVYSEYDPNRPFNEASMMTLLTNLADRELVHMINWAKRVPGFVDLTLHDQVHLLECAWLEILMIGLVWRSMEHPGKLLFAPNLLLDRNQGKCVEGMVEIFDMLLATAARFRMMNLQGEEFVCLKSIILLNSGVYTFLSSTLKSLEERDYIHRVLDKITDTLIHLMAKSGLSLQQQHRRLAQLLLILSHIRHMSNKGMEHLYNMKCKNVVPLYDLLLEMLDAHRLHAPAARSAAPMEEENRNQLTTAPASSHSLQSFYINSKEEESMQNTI
Method in brief: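 Human liver HepG2, transient MRTU transfection (NR-Gal4 chimeras, GAL4-UAS reporters); 24 h compound exposure; 3 nM 6-alpha-fluorotestosterone in medium. Total RNA → RT-PCR → 6-FAM primer extension → HpaI → CE. Positive direction vs DMSO baseline.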

[6] = biological target: Estrogen receptor (Homo sapiens) (UniProt P03372); experiment: ATG_hERa_XSP1: Attagene TRANS-FACTORIAL Multi-Species (XSP1) HepG2 Assay for human Estrogen Receptor (ESR1) (AID 2283780)
Sequence of Estrogen receptor (Homo sapiens) (P03372 whole entry, looked up): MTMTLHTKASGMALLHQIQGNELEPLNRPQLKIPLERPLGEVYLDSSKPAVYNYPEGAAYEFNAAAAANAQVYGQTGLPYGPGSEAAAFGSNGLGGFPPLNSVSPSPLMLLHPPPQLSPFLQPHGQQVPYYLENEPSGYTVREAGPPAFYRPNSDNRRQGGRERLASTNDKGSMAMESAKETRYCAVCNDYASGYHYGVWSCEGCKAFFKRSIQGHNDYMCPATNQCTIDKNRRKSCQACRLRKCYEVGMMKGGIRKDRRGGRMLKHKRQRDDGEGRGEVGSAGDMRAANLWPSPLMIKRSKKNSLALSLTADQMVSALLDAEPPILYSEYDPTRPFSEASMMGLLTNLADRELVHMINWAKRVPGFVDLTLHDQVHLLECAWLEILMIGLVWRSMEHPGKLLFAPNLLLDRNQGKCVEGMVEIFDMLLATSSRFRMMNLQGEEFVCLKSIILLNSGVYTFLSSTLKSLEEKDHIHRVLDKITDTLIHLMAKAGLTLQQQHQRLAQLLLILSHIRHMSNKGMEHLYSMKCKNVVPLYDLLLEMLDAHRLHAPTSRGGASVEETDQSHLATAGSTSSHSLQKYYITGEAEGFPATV
Experimental: ATG_XSP1_multi-species_TRANS is a cell-based, multiplexed assay created by modifying the existing Attagene TRANS-FACTORIAL system to include a panel of nuclear receptors from some or all the following species: human (Homo sapiens), mouse (Mus musculus), frog (Xenopus laevis), zebrafish (Danio rerio), chicken (Gallus gallus), and turtle (Chrysemys picta). The ECOTOX-FACTORIAL format uses HepG2, a human liver cell line, with measurements taken at 24 hours after chemical dosing in a 24-well plate. Xsp1 included 3 nM 6-alpha-fluorotestosterone to partially stimulate the androgen receptor.ATG_hERa_XSP1 is one of 29 assay components measured or calculated from the ATG_XSP1_multi-species_TRANS assay. It is designed to make measurements of mRNA induction, a form of inducible reporter, as detected with fluorescence intensity signals by Reverse transcription polymerase chain reaction (RT-PCR) and Capillary electrophoresis technology.The assay endpoint ATG_hERa_XSP1 was analyzed in the positive analysis fitting direction relative to DMSO as the negative control and baseline of activity. Using a type of inducible reporter, measures of mRNA for gain-of-signal activity can be used to understand the reporter gene at the transcription factor-level as they relate to the gene ER. Furthermore, this assay endpoint can be referred to as a primary readout, because this assay has produced multiple assay endpoints where this one serves a reporter gene function. To generalize the intended target to other relatable targets, this assay endpoint is annotated to the nuclear receptor intended target family, where the subfamily is steroidal.
Human liver HepG2 cells are transiently transfected with multiple reporter transcription units (MRTUs) in 6-well plates using FuGene 6 reagent (Roche; 3 ml FuGene/1 mg DNA). The MRTU constructs are regulated by a cis-regulating element (promoter). […] A major difference between the CIS and TRANS system is that in CIS activities of endogenous TFs are measured, whereas the TRANS assay evaluates changes in activities of exogenous, chimeric NR-Gal4 proteins. […] At the end of 24 hour incubation, total RNA was isolated using TriZol reagent (Invitrogen). The isolated RNA is then reverse-transcribed using oligo(dT) primer and Mo-MLV reverse transcriptase (Invitrogen) with DNAse I (Ambion) treatment for 30 min. The one-tenth of the produced cDNA was amplified by PCR using Taq DNA polymerase (Invitrogen) and two reporter sequence-specific primers. The PCR products were fluorescently labeled by primer extension with 6-arboxyfluorescein (6-FAM) 5'-labeled reporter sequence-specific primer (2 min at 95 C, 20 s at 68 C and 10 min at 72 C) and these products were digested with 5U of HpaI (New England Biolabs) for 2h at 37 C. The fragments were purified using Qiaquick PCR columns (Qiagen), analyzed on an ABI 3130xL genetic analyzer (Applied Biosystems) with peak positions identified by using a set of X-rhodamine (ROX)-labeled MapMarker1000 molecular weight standards (BioVentures). The raw capillary electrophoresis data was processed using Attagraph software (Attagene).

[7] = tested on: turtle Estrogen Receptor (ESR1), gene 101933533; experiment: ATG_trERa_XSP1: Attagene TRANS-FACTORIAL Multi-Species (XSP1) HepG2 Assay for turtle Estrogen Receptor (ESR1) (AID 2283781)
Method in brief: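 Activity was taken as gain of reporter transcript over DMSO controls. HepG2 cells carrying GAL4-UAS-driven reporters were exposed for 24 h before RNA was extracted and reporter sequences were measured by fluorescence after capillary separation.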

AR (gene 367) = AR (gene 367) (UniProt P10275); experiment: ACEA_AR_agonist_80hr: ACEA Biosciences xCELLigence Real-Time Cell Analysis on Androgen Receptor Agonism for Proliferation (AID 2283783);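 note: hits increase impedance growth signal above DMSO baseline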
Sequence of AR (gene 367) (P10275 whole entry, looked up): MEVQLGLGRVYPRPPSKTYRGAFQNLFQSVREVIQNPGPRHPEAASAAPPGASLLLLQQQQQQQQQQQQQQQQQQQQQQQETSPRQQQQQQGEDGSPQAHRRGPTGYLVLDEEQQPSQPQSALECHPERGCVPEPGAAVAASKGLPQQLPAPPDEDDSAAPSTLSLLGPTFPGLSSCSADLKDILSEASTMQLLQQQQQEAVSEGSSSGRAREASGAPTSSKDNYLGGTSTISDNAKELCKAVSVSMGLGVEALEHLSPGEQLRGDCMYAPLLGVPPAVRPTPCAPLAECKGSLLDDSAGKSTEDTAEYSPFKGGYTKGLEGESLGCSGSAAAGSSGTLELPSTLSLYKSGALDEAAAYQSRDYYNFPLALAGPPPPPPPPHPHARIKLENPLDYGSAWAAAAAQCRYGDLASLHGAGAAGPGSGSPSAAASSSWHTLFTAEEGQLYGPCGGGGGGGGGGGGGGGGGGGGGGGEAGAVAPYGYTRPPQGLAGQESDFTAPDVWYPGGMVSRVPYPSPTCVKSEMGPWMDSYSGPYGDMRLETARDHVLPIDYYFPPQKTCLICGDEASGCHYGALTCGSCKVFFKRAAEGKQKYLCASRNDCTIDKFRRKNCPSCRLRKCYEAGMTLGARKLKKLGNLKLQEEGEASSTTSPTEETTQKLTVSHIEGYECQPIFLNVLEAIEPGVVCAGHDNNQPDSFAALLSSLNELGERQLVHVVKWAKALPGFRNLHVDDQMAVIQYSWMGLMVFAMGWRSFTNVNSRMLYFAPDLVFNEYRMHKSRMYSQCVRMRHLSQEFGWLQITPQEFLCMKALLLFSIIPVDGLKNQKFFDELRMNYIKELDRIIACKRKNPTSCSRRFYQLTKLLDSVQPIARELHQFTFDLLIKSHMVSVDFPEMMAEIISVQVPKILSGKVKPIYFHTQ
Method in brief: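 Androgen-driven proliferation in 22Rv1 cells is tracked as electrical impedance, taken 80 h after continuous exposure to compound (eight concentrations, 1:4 steps, maximum 100 uM final). Activity is fitted in the positive direction with DMSO as baseline.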

[8] = ACEA_AR_agonist_AUC_viability: ACEA Biosciences xCELLigence Real-Time Cell Analysis on Androgen Receptor Agonism for Viability (AID 2283775);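 for AC50: viability read 80 hours after compound addition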
Method in brief: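 Real-time impedance tracking of 22Rv1 growth, readings every 5 min for 5 h then hourly; area-under-curve viability endpoint at 80 hours, relative to DMSO. Compounds at eight concentrations, 1:4 steps, top 100 uM, n = 2.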

O=C(c1ccc(O)cc1O)c1ccc(O)cc1O
AC50 [1]: 0.94 µM (active) | AC50 [2]: 0.519 µM (active) | outcome [3]: inactive | AC50 [4]: 0.544 µM (active) | AC50 [5]: 3.09 µM (active) | AC50 [6]: 643 nM (active) | AC50 [7]: 1.08 µM (active) | AC50 (AR (gene 367)): 0.187 µM (active)

CC1(C)C(C=C(Cl)Cl)C1C(=O)OCc1cccc(Oc2ccccc2)c1 (stereo not drawn)
AC50 [1]: 19.8 µM (active) | AC50 [2]: 2.79 µM (active) | AC50 [8]: 30.8 µM (active) | AC50 [3]: 34.2 µM (active) | outcome [4]: inactive | outcome [5]: inactive | outcome [6]: inactive | outcome [7]: inactive | outcome (AR (gene 367)): inactive

CC(C)(C)[C@@H](O)[C@@H](Cc1ccc(Cl)cc1)n1cncn1
outcome [8]: inactive | AC50 [3]: 24.1 µM (active)

C#C[C@]1(O)CC[C@H]2[C@@H]3CCC4=CC(=O)CC[C@@H]4[C@H]3CC[C@@]21CC
AC50 [1]: 0.451 µM (active) | outcome [1]: inactive | AC50 [2]: 1 µM (active) | outcome [2]: inactive | AC50 [3]: 0.357 µM (active) | AC50 [4]: 0.222 µM (active) | outcome [4]: inactive | AC50 [5]: 0.404 µM (active) | outcome [5]: inactive | AC50 [6]: 277 nM (active) and 33.8 nM (active) | AC50 [7]: 327 nM (active) and 83.2 nM (active)

CCCN(CCC)c1c([N+](=O)[O-])cc(C(F)(F)F)c(N)c1[N+](=O)[O-]
AC50 [8]: 14.9 µM (active) | AC50 [3]: 35 µM (active)

CCN(Cc1c(F)cccc1Cl)c1c([N+](=O)[O-])cc(C(F)(F)F)cc1[N+](=O)[O-]
AC50 [8]: 50 µM (active) | AC50 [3]: 25 µM (active)

CCCOC(=O)NCCCN(C)C
outcome [8]: inactive | outcome [3]: inactive

CC(=O)S[C@@H]1CC2=CC(=O)CC[C@]2(C)[C@H]2CC[C@@]3(C)[C@@H](CC[C@@]34CCC(=O)O4)[C@H]12
AC50 [1]: 82.2 µM (active) | AC50 [2]: 48.6 µM (active) | AC50 [3]: 35.4 µM (active) | outcome [4]: inactive | outcome [5]: inactive | outcome [6]: inactive | outcome [7]: inactive
